TWEAK Fn14 block: inhibitors of TWEAK-Fn14 signaling, primary screen, luciferase reporter cells, uHTS; TWEAK-stimulated Fn14 reporter cells, luciferase luminescence, 8 h; inhibition, % at 10 µM; hit rate 2% among 360,000; AID 1159606, 2016; in the data active means inhibition above about 50%
Peg3 promoter: Peg3 promoter-driven luciferase inhibitors, primary screen, cell-based, HeLa, luciferase luminescence. HeLa PEG-Prom luciferase reporter, overnight. hit rate 1.7% among 360,000. inhibition, % at 20 µM;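 active means inhibition of at least 50% at 20 µM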
HIF-2a inh: HIF-2a reporter inhibitors, primary screen, luminescence, 786-0 RCC cells; 786-0 RCC cells HIF-2a reporter, luciferase luminescence, overnight; inhibition, % at 18.8 µM; hit rate 0.72% among 360,000;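 active means inhibition of the luminescence signal of 40% or more relative to plate controls, in a single-dose primary screen at 18.75 µM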
CF NFkB block: inhibitors of PAF-induced NF-kB signaling, primary screen, cell-based, GFP fluorescence, uHTS; KKLEB NF-kB-GFP reporter, GFP fluorescence overnight; inhibition, % at 5 µM; hit rate 0.86% among 360,000; AID 588850, 2011;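 active means at least 50% inhibition at 5 µM, scaled per plate between neutral and stimulator controls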;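 further: PAF is a Pseudomonas aeruginosa culture filtrate used as stimulus; plate controls were PAF-stimulated DMSO wells for no effect and unstimulated DMSO wells for full effect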
KKLEB cytotox: cytotoxicity in KKLEB CF airway cells, primary screen, cytotoxicity control for CF NF-kB inhibitor project, cell-based, uHTS, fluorescence assay plates | hit rate 0.36% among 360,000 | activity change (cytotoxicity), % at 5 µM | AID 602141, 2011 | KKLEB CF airway cells viability, ATPlite luminescence, overnight; hits give low values; cells stimulated with P. aeruginosa culture filtrate;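 active means corrected activity change at or below -50% at 5 µM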
TROY NFkB inh: inhibitors of TROY-driven NF-kB signaling, primary screen, Q293 LMP1-TROYcd cells, NF-kB luciferase, uHTS. inhibition, % at 10 µM. hit rate 0.98% among 360,000. AID 1347056, 2019. Q293 LMP1-TROYcd NF-kB luciferase reporter, 4 h;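 active means compounds whose plate-normalised and pattern-corrected inhibition of the luciferase reporter signal at the single screening dose is 50% or more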
CF NFkB conf: inhibitors of PAF-induced NF-kB signaling, retest, confirmation, cell-based, GFP fluorescence, single concentration; shares compounds with CF NFkB block; KKLEB CF airway cells, overnight; inhibition, % at 5 µM; hit rate 64% among 1,300; AID 602472, 2012; in the data active means inhibition above about 40%;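 further: stimulus PAF is a Pseudomonas aeruginosa filtrate and not platelet activating factor; plate controls were DMSO wells with stimulus for no effect and unstimulated DMSO wells for full effect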
* marks the source's active call; other numbers are inactive results; . = not tested or not shown. Most compounds without a hit are left out; they make up all but 4% or so of the library.

SMILES | TWEAK Fn14 block | Peg3 promoter | HIF-2a inh | CF NFkB block | KKLEB cytotox | TROY NFkB inh | CF NFkB conf
CN(Cc1ccccc1)c1ncnc(N)c1[N+](=O)[O-] | 34.2 | -4.8 | 11.3 | 66.8* | -8.8 | 27.1 | 60.9*
CC1CC(C)CN(CCCNC(=O)c2cc3c(s2)-c2ccccc2OC3)C1 (configuration not stated) | -1.8 | 44.2 | -12.2 | 16.7 | -11.4 | -31.1 | .
COc1ccc(-c2ccc(F)cc2)cc1[C@H]1[C@H]2C=CC[C@@H](C)[C@@H]2C(=O)N1Cc1ccccc1 | -16.8 | 16.0 | 11.2 | 75.1* | -1.9 | -11.5 | 35.4
CS(=O)(=O)c1ccc(C(=O)OCC(=O)Nc2cccnc2Cl)cc1[N+](=O)[O-] | 22.3 | 24.0 | -0.5 | 90.5* | -31.3 | 8.1 | 40.0
Fc1cccc(Cc2c(-c3ccco3)nc3ccc(Cl)cn23)c1 | 54.0* | -23.0 | -30.0 | 63.2* | 2.4 | -3.6 | -40.9
Cc1cc(N2C(=O)C(O)=C(C(=O)c3ccc(C)o3)C2c2cccc(Oc3ccccc3)c2)no1 (configuration not stated) | -7.7 | 15.4 | 3.6 | 51.1* | 5.7 | 5.8 | 64.4*
Fc1ccc(CSc2ncnc3scc(-c4ccccc4)c23)cc1 | -7.0 | 20.0 | 26.5 | 42.7 | -8.6 | -4.0 | .
CCCCNc1c(-c2ccc(-c3cccc(Cl)c3)cc2)nc2ccccn12 | -15.2 | -271.6 | -321.5 | -8.0 | -3.4 | -45.2 | .
COc1cc(OC)nc(Nc2nc(C(N)c3ccccc3Cl)cs2)n1 (configuration not stated) | 13.2 | 37.8 | 12.1 | 50.0* | -36.0 | 8.7 | 8.4
COc1ccc(S(=O)(=O)N2CCN(C(=O)c3cccc(Cl)c3)CC2)cc1 | 4.4 | 14.7 | 5.1 | 1.3 | 13.2 | 3.2 | .
COn1c(=O)c(-c2ccc(F)cc2)[n+]([O-])c2ccccc21 | 17.2 | 20.6 | 1.8 | -0.5 | -15.3 | -25.3 | .
Cc1ccc(CSc2nccc(-c3c(C)nc4ccccn34)n2)cc1 | 57.0* | 32.0 | 14.0 | 50.4* | -10.8 | 41.3 | 63.1*
COc1cccc(/C=N/n2c(N)c(S(=O)(=O)c3cccs3)c3nc4ccccc4nc32)c1OC | 18.3 | 3.9 | 3.4 | 53.8* | 15.1 | 2.5 | 10.9
CCOC(=O)Cn1c(S(=O)(=O)Cc2ccc(F)cc2)nc(-c2ccccc2)c1-c1ccccc1 | -50.2 | 23.4 | 5.7 | 14.4 | 0.1 | 27.5 | .
CCOC(=O)[C@]12CCC=C1N(Cc1cccc3ccccc13)C(=O)[C@H](CC(=O)NCc1ccc(C)o1)C2 | 6.6 | . | -6.6 | . | . | -11.1 | .
CCCc1cc(=O)[nH]c2nnc(SCC(=O)N3CC(C)OC(C)C3)n12 (configuration not stated) | 5.6 | 2.8 | 9.1 | 9.5 | 3.1 | 7.1 | .
O=C1NC(=O)C(=Cc2ccc(Cl)cc2Cl)S1 | 29.6 | -147.6 | -222.7 | 53.9* | 7.1 | 53.7* | 37.5
COc1ccccc1NS(=O)(=O)c1cccc(-n2c(O)c(C=Nc3ccccc3C(=O)O)c3ccccc3c2=O)c1 | 43.5 | 33.9 | 26.7 | 85.6* | 15.0 | 38.4 | 92.8*
O=C(Oc1ccccc1C(=O)Nc1ccccc1)c1ccccc1Br | 38.8 | -94.3 | -115.6 | 61.6* | -46.5 | 1.5 | -12.2
Cc1nn(C)c(C)c1NS(=O)(=O)c1ccccc1 | 28.8 | 18.1 | 12.2 | -8.1 | 1.1 | . | .
CN(C)c1ccc(Nc2ncnc3ccc(Br)cc23)cc1 | 82.2* | -0.2 | -13.6 | 73.1* | -9.5 | 48.0 | 92.8*
Cc1ccc(-c2nc3cc(N)ccc3o2)c(C)c1 | 45.8 | -199.2 | -85.3 | -9.6 | 9.6 | 8.6 | .
COc1ccc(-c2cccc(-c3cc(=O)oc4cc(OC)cc(OC)c34)c2)cc1 | 4.6 | -4.2 | 21.1 | 46.4 | -16.5 | 19.6 | .

Source: PubChem
